Experimental data reported in PubChem BioAssay AID778 (Sanford-Burnham Center for Chemical Genomics, 2007).
Out of some 96,000 compounds screened, about 20,000 (21%) were called active.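 The calls were made as follows: active = CYP2C19 inhibition above a set limit at 5 µM in the primary screen (cut at about 50% in these data); inactive = the rest.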 These entries were drawn from the full list.

target: Cytochrome P450 2C19 (Homo sapiens) (UniProt P33261); assay: blockers of cytochrome P450 2C19 activity – biochemical, luminescence, ADME assay, primary screen (AID 778); details: CYP2C19 Supersomes, luciferin-H EGE luminescence, 30 min; at 5 µM; stronger effect = higher value;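 also: plate controls were negative control wells for no effect and 2.5 mM tranylcypromine positive control for full effect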
Sequence (P33261 whole entry, looked up): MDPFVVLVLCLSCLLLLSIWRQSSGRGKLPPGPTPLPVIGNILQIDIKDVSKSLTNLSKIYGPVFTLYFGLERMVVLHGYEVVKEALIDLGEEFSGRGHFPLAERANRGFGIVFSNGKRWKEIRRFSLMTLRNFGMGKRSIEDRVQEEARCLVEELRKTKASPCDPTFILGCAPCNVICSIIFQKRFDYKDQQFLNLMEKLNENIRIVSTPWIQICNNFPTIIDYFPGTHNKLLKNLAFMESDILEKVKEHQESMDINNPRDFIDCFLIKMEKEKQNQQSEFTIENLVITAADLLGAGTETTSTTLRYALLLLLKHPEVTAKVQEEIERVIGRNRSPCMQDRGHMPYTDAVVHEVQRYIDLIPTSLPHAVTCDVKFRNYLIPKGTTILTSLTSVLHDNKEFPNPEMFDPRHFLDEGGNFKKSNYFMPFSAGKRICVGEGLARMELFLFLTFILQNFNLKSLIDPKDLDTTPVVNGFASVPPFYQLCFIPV

Row | SMILES | inhibition
1 | CCOC(=O)C1CCN(C(=O)c2oc3ccc(S(=O)(=O)N4CCCCCC4)cc3c2C)CC1 | 40.4% (inactive)
2 | C/C(=N\NC(=O)Cc1ccc(Cl)cc1)c1ccccn1 | 39.5% (inactive)
3 | Cc1cc(N2CCN(Cc3ccc4c(c3)OCO4)CC2)n2ncnc2n1 | 8.7% (inactive)
4 | CCN(CC)c1ccc2cc(C(=O)O)c(=O)oc2c1 | -13.2% (inactive)
5 | COc1ccc(OC)c(NC(=O)CN2CCN(C(=O)c3ccco3)CC2)c1 | 8.8% (inactive)
6 | O=C(c1ccc(Cl)c(Cl)c1)N1CCCC1 | 15.1% (inactive)
7 | O=C(CSCc1ccc(Br)cc1)Nc1ccc(S(=O)(=O)N2CCCCCC2)cc1 | 27.3% (inactive)
8 | O=C(Oc1ccc(-c2nc(-c3ccccn3)no2)cc1)c1ccccc1 | 99.5% (active)
9 | CCN1C(=O)/C(=C\N2CCOCC2)SC1=S | 10.7% (inactive)
10 | Cc1ccc(C)n1C(Cc1ccccc1)C(=O)O (stereo unspecified) | 8.1% (inactive)
11 | CCc1nnc(NC(=O)CSc2nnc(-c3ccncc3)n2Cc2ccccc2)s1 | 41.3% (inactive)
12 | O=C(Nc1nn(Cc2ccccc2F)cc1Br)c1cccs1 | 57.4% (active)
13 | CN1CCN(CC(=O)C23CC4CC(CC(C4)C2)C3)CC1 | 12% (inactive)
14 | COc1cc2[nH]c(=S)n(CCN3CCCCC3C)c(=O)c2cc1OC (stereo unspecified) | -5.5% (inactive)
15 | N#Cc1ccc(CSc2nnc(-c3ccccn3)n2-c2ccc(Cl)cc2)cc1 | 18.3% (inactive)
16 | O=C(CN1C(=O)NC2(CCCCC2)C1=O)NCCC1=CCCCC1 | 8.2% (inactive)
17 | Cc1cc(N)n2nc(-c3ccc(C(C)(C)C)cc3)cc2n1 | 26.1% (inactive)
18 | CC(=O)Nc1ccc(N2C(=O)C3C4CC(=O)C(c5ccccc54)C3C2=O)cc1 (stereo unspecified) | 30.7% (inactive)
19 | O=C(O)c1ccc(F)c(S(=O)(=O)Nc2ccccc2)c1 | 7.1% (inactive)
20 | O=C(CSc1ncn[nH]1)Nc1ccnc2ccccc12 | 27.1% (inactive)
21 | CSc1nc(N(C)NC(=O)c2cccc(C)c2)c2ccccc2n1 | 77% (active)
22 | COC(=O)C1=C(C)N(C)C(C)=C(C(=O)OC)C1c1cccc(Br)c1 | 79.2% (active)
23 | CC(=O)c1c(C)n([O-])c2ccccc2[n+]1=O | -0.9% (inactive)
24 | Cc1no[n+]([O-])c1COc1ccccc1/C=C1\NC(=S)NC1=O | 20.6% (inactive)

Row | SMILES | inhibition
25 | CCc1ccccc1NC(=O)/C(=C/c1ccccc1)c1ccccc1 | 28.8% (inactive)
26 | CN(C)c1ccc(CNC23CN4CN(CN(C4)C2)C3)cc1 | 0.2% (inactive)
27 | O=C(N1CCOCC1)N(Cc1ccccc1)c1ccccn1 | 31.3% (inactive)
28 | Cc1ccc(N2C(=O)c3ccccc3C2(O)c2ncc[nH]2)cc1 (stereo unspecified) | 5.2% (inactive)
29 | CCn1cc(C(=O)NCC2CCCO2)c(=O)c2cc(S(=O)(=O)N3CCCCC3)ccc21 (stereo unspecified) | 13.6% (inactive)
30 | CCN(CC(=O)Nc1ccccc1OC)C(=O)Cn1cnc2ccccc2c1=O | 1.7% (inactive)
31 | O=C(COC(=O)c1ccccc1C(=O)c1ccccc1)c1ccco1 | 84.4% (active)
32 | N/C(=N\OC(=O)Nc1ccc(Cl)c(Cl)c1)c1ncc(C(F)(F)F)cc1Cl | -13.4% (inactive)
33 | CCC(=O)c1c[nH]c(C(=O)NCC2CCCO2)c1 (stereo unspecified) | -4.8% (inactive)
34 | CCOc1cc(C(=S)N2CCOCC2)ccc1O | 12.3% (inactive)
35 | CC(=O)C1C(c2cccc(Oc3ccccc3)c2)NC(=O)NC1(O)C(F)(F)F (stereo unspecified) | 24.4% (inactive)
36 | O=[N+]([O-])c1c(NCCO)cc(Sc2nc3ccccc3s2)c2nonc12 | 28.1% (inactive)
37 | CC1CCCN(C(C(=O)Nc2ccc(C(C)C)cc2)c2ccc3c(c2)OCO3)C1 (stereo unspecified) | 17.7% (inactive)
38 | CCCCNC(=O)c1ccccc1NC(=O)c1ccccc1N(C)S(C)(=O)=O | 14.4% (inactive)
39 | CCOC(=O)Nc1ccccc1N1C(=O)c2ccccc2C1=O | 1.6% (inactive)
40 | CCN(CC)c1ccc(C(=O)OCC(=O)c2ccco2)cc1 | 8.1% (inactive)
41 | O=C(Nc1sc2c(c1-c1nc3ccccc3[nH]1)CCCC2)C1CC1 | 9.4% (inactive)
42 | CCOC(=O)C1=C(CN2CCc3ccccc32)NC(=O)NC1c1ccc(Cl)cc1 (stereo unspecified) | 26.5% (inactive)
43 | Cc1ccc(-c2nc(C)sc2CC(=O)O)cc1 | 29.8% (inactive)
44 | CCCOc1ccc(CN(CCO)CCO)cc1C(=O)OC | 0.9% (inactive)
45 | COc1cccc(N2CCN(C3CC(=O)N(c4ccc(Cl)cc4)C3=O)CC2)c1 (stereo unspecified) | -17.1% (inactive)
46 | N=c1c2c(-c3ccccc3)c(-c3ccccc3)oc2ncn1Cc1ccco1 | 19.1% (inactive)
47 | Cc1ccccc1OC/C(O)=C(\C#N)c1nc2ccccc2[nH]1 | 38.3% (inactive)
48 | Cc1cccc(OCc2nnc(SCc3nc4cc(C(F)(F)F)ccc4c(=O)[nH]3)o2)c1 | 54% (active)

Row | SMILES | inhibition
49 | NC(=O)c1ncc(C(F)(F)F)cc1Oc1ccc(F)cc1 | 31.9% (inactive)
50 | CSCc1cc(N2CCOCC2)nc(SCc2ccc(Cl)cc2Cl)n1 | 50.8% (active)
51 | C[C@@H](Nc1nc(-c2ccccc2)nc2c1oc1ccccc12)C(=O)O | 1.5% (inactive)
52 | O=C(NCc1ccco1)c1cccn2c(=O)c3c4c(sc3nc12)CCCC4 | 45.2% (inactive)
53 | CCC/C(O)=C1\C(=O)CC(C)(C)CC1=Nc1ccccc1OC | 45.5% (inactive)
54 | Cn1cccc1Cc1nnc(SCC(=O)NCCc2ccccc2)n1-c1ccc(F)cc1 | 59.6% (active)
55 | Cc1ccc(-c2nn(-c3ccccc3)cc2/C=N/NC(=O)c2ccc3c(c2)OCO3)cc1 | 49.9% (inactive)
56 | Cc1noc(C)c1CSCC(=O)Nc1nc2ccc(Oc3ccccc3)cc2s1 | 40.8% (inactive)
57 | O=C1/C(=C/c2cccs2)CCc2ccccc21 | 87.6% (active)
58 | CCC(CC)C(=O)N1CC(=O)Nc2ccc(Br)cc2C1c1ccccc1 (stereo unspecified) | 47.6% (inactive)
59 | Cc1ccc(C(=O)CS(C)(=O)=O)cc1 | 1% (inactive)
60 | CCCCCn1c(SCCC(C)C)nc2c1c(=O)[nH]c(=O)n2C | 8.6% (inactive)
61 | O=[N+]([O-])c1ccccc1NCc1ccc(Cl)cc1 | 21% (inactive)
62 | CC(=O)Nc1cccc(Oc2cc(C#N)c(C#N)cc2N2CCOCC2)c1 | 5.2% (inactive)
63 | COc1ccc(-c2nc(SCC(=O)N3CCOCC3)n[nH]2)cc1 | 1% (inactive)
64 | Cc1ccc(OC(=O)c2ccccc2C(=O)OCC(F)(F)C(F)F)cc1 | 88.6% (active)
65 | CN(C)c1ccc(NC(=O)c2ccncc2)c2ccccc12 | 90.3% (active)
66 | CCOC(=O)CSc1nncc2ccc(OC)c(OC)c12 | 11.3% (inactive)
67 | COC(=O)c1ccc(CSc2ccc3nnc(-c4ccccc4)n3n2)o1 | 63.7% (active)
68 | Cn1c(=O)c2c(ncn2CC(=O)N2CCN(c3ccccc3)CC2)n(C)c1=O | 4.9% (inactive)
69 | C=CCOC(=O)C1=C(C)OC(N)=C(C#N)C1c1ccc(F)cc1 (stereo unspecified) | 75.2% (active)
70 | Cn1c(=N)n(CC(O)c2ccccc2)c2ccccc21 (stereo unspecified) | -12.3% (inactive)
71 | CN1C(=O)c2ccc(NC(=O)c3c(F)c(F)c(F)c(F)c3F)cc2C1=O | -11.8% (inactive)
72 | COCCn1c(CN(Cc2ccccc2)Cc2ccccc2)nc2c1c(=O)n(C)c(=O)n2C | 76.4% (active)

Row | SMILES | inhibition
73 | CC(=O)c1ccc(Oc2cc(C)nc(-n3nc(C)cc3C)n2)cc1 | -5.5% (inactive)
74 | CS(=O)(=O)N1CCCC(C(=O)N2CCOCC2)C1 (stereo unspecified) | -12.2% (inactive)
75 | COc1ccc(F)cc1S(=O)(=O)Nc1ccc2c(c1)OCO2 | 69.4% (active)
76 | Cc1nnc(SCC(=O)NC2CCCC2)s1 | 19.1% (inactive)
77 | COc1cccc(-c2cnc(OC(C)(C)C)nc2OC(C)(C)C)c1 | 9.2% (inactive)
78 | CCOC(=O)C1C(=O)NC(N2CCN(c3ccccc3)CC2)=NC1c1ccco1 (stereo unspecified) | 6.9% (inactive)
79 | CCN1C(=O)C(CC(=O)Nc2cc(C)ccc2C)SC1=Nc1ccc(S(N)(=O)=O)cc1 (stereo unspecified) | 17.6% (inactive)
80 | NC(=O)C1CCN(C(=O)c2ccc(-c3ccccc3)cc2)CC1 | 9.6% (inactive)
81 | Cc1ccc(-c2csc(-c3c[nH]c4ccccc34)n2)cc1 | -2.4% (inactive)
82 | COc1ccc2nc(NC3=NCN(CC4CCCO4)CN3)nc(C)c2c1 (stereo unspecified) | 2% (inactive)
83 | COCCN(C(=O)CCC(=O)Nc1ccccn1)C(C(=O)NCCC(C)C)c1ccc(OC)cc1 (stereo unspecified) | 42.4% (inactive)
84 | O=c1cc(CSc2ccc(Cl)cc2)nc(N2CCOCC2)[nH]1 | 38.8% (inactive)
85 | C=CCn1c(SCc2cc(C(=O)OC)c(C)o2)nnc1-c1ccncc1 | 92.1% (active)
86 | COc1ccccc1NC1=NC2(CCCC2)N=C(N)N1 | -6% (inactive)
87 | COc1ccc(S(=O)(=O)N(CCCN2CCCC2=O)Cc2cc3c(C)ccc(C)c3[nH]c2=O)cc1 | 38.4% (inactive)
88 | Cc1nonc1NC(=O)c1ccccc1Br | -11.9% (inactive)
89 | O=C(Nc1ccc2c(c1)nc1n2CCCCC1)c1cc(S(=O)(=O)N2CCOCC2)ccc1Cl | 25.7% (inactive)
90 | CN(C)C(CNC(=O)CCCOc1ccccc1)c1ccco1 (stereo unspecified) | 84.2% (active)
91 | CCOc1c(OC)cc(C2C(C#N)=C(N)Oc3n[nH]c(-c4ccncc4)c32)cc1OC (stereo unspecified) | -7% (inactive)
92 | COc1ccc(C(=O)Nc2ccc(CN3CCOCC3)cc2)cc1 | 16.2% (inactive)
93 | Cc1cccc(NC(=O)CSc2nc3c(c(=O)[nH]2)CCCC3)c1C | 17.6% (inactive)
94 | CCCCNC(=O)c1onc(CSc2cccc(OC)c2)c1C(=O)O | 12.9% (inactive)
95 | Cc1nc2nc3c(cn2n1)C(=O)CC(c1ccccc1)C3 (stereo unspecified) | 99.6% (active)
96 | COc1ccc(-n2c(SCC(=O)Nc3sc4c(c3C#N)CCCC4)nnc2-c2ccc(O)cc2)cc1 | 26.8% (inactive)
